Assay results taken from PubChem BioAssay AID2289 (National Center for Advancing Translational Sciences (NCATS), 2010).
Hit rate of the full screen: of about 340,000 compounds, about 3,300 (0.97%) were called active. Another 9% or so got no clear call; they are omitted. Calls follow the shape of the dose curve; as a rule, active = well fitted inhibition curve with a large enough effect; inconclusive = small, poorly fitted or top-dose-only effect, or effect the other way; inactive = flat fitted curve, though single readings scatter. The list shows a part of the results.

assay: qHTS Assay for Modulators of miRNAs and/or Inhibitors of miR-21; conditions: HeLa miR-21-FLuc reporter, luciferase luminescence, 48 h; actives lower the signal; also: nearly all actives have a fitted effect of over 55% in size
Procedure, shortened: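 HeLa cells endogenously expressing miR-21, stably carrying CMV-driven firefly luciferase with a downstream miR-21 binding site, 2000 cells/well. Titrations up to approximately 40 uM, 48 hours; luciferase luminescence read.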
Potency is read from the fitted curve at half-maximal effect.

Potency, active:
CCOC(=O)c1sc(Nc2ccccc2Cl)nc1C 4.65 µM, CCOC(=O)c1sc(NC(=O)c2ccccc2OC)nc1C 0.261 µM, Cc1ccccc1/C=N/NC(=O)c1sccc1C 1.47 µM, Cc1ccccc1C(=O)N/N=C/c1ccsc1C 2.33 µM, c1ccc(-c2cc(-c3ccccc3)on2)cc1 1.04 µM, O=C(c1cc(-c2ccc(Cl)cc2)on1)N1CCCCCC1 1.47 µM, O=C(c1cc(-c2ccc(Cl)cc2)on1)N1CCCC1 0.521 µM, CCC1CCCCN1C(=O)c1cc(-c2ccc(Cl)c(Cl)c2)on1 (stereo not given) 7.36 µM, O=C(c1ccccc1-c1nc(-c2ccccc2)no1)N1CCCC1 18.5 µM, O=C(c1cc(-c2ccccc2)on1)N1CCCCCC1 3.29 µM, COc1ccccc1CCC(=O)Nc1ccc(C)cc1Cl 16.5 µM, Cc1ccc(Sc2ncccc2COC(=O)NC(C)C)cc1 16.5 µM, O=C1N=C(N2CCOCC2)S/C1=C\C=C/c1ccccc1 10.4 µM, Nc1ccccc1-c1nc2ccccc2s1 5.85 µM, Nc1ccc(-c2nc3ccccc3s2)cn1 1.47 µM, N#Cc1ccc(N2Cc3ccccc3C2=NC(=O)c2cccs2)cc1 8.26 µM, CCOC(=O)c1ccc(N2Cc3ccccc3C2=NC(=O)c2cccs2)cc1 3.29 µM, Cc1ccc2[nH]c3c(=S)nc[nH]c3c2c1 3.69 µM, Cc1cc(C(=O)N/N=C/c2cccc([N+](=O)[O-])c2)c(C)n1-c1ccccc1 6.56 µM, CC(C)c1ccc(NC(=O)c2ccccc2NC(=O)C2CC=CCC2C(=O)O)cc1 (stereo not given) 3.69 µM, O=C(Nc1ccc(Cl)c(Cl)c1)c1ccccc1NC(=O)C1CC=CCC1C(=O)O (stereo not given) 6.56 µM, CN(C)C=NC(=O)c1cc(C(=O)c2ccc(C(C)(C)C)cc2)c[nH]1 0.927 µM, Cn1c(CSc2ccccc2)c(C#N)c2ccccc21 14.7 µM, Cc1ccc(Nc2nc(/N=C/N(C)C)n[nH]2)cc1C 7.36 µM, Cc1ccc(Nc2nc(/N=C/NO)n[nH]2)cc1C 1.85 µM, COCn1c(-c2ccc(OC)cc2)nc2ccccc21 3.69 µM, COCn1c(COc2ccc3ccccc3c2)nc2ccccc21 2.07 µM, C=CCn1c(-c2ccc(N)cc2)nc2ccccc21 4.65 µM, O=C(c1cc(-c2ccccc2O)on1)N1CCCCCC1 2.07 µM, O=C(c1cc(-c2ccccc2O)on1)N1CCOCC1 13.1 µM, O=C(c1cc(-c2ccccc2O)on1)N1CCCCC1 0.826 µM, Cc1ccc2c(c1)NC(=O)CC(c1ccccc1)=N2 13.1 µM, CSc1ccc(/C=C/C(=O)c2c(O)cc(C)oc2=O)cc1 13.1 µM, Cc1ccc(NC(=O)CCCNC(=O)c2ccc(Cl)cc2)c(O)c1 16.5 µM, [O-]/[N+](=C\C=C\c1ccccc1)c1ccccc1 1.85 µM, CC(=O)Nc1ccc(C(=O)/C=C/c2ccc[nH]2)cc1 13.1 µM, COc1ccc(N2Cc3ccc(OC)c(OC)c3C2=O)cc1 2.07 µM, Cc1cccc(OCC(=O)Nc2ccccc2F)c1 6.56 µM, Cc1ccc(OCC(=O)Nc2ccccc2F)cc1C 4.14 µM, Cc1nc(NC(=O)CSc2nnc(-c3ccc4c(c3)OCO4)o2)c(Cl)cc1Cl 16.5 µM, O=C(CSCc1ccccc1Cl)Nc1ccc2c(c1)OCCO2 2.07 µM, O=C(CSc1nnc(-c2ccccc2Cl)o1)Nc1ccc2c(c1)OCCO2 6.56 µM, Cc1ccc(NC(=O)CSc2nnc(-c3cccs3)o2)cc1S(=O)(=O)N(C)C 8.26 µM, Cc1ccc(/C=C/C(=O)NCc2cccs2)c(C)c1 5.85 µM, COc1ccc(N(/N=C2\Sc3ccccc3C2=O)C(C)=O)cc1 0.261 µM, O=C(COC(=O)c1ccc[nH]c1=O)NCCc1ccc(Cl)cc1Cl 1.65 µM, COc1ccc(/C=C/c2nc(-c3ccccc3O)n[nH]2)cc1OC 4.65 µM, COc1ccc(/C=C/c2nc(-c3ccccc3O)n[nH]2)cc1 2.33 µM, CCc1nc2ccc(C(=O)NCCc3ccco3)cc2nc1CC 14.7 µM, COc1cc(C(F)(F)F)ccc1C(=O)NCCc1ccco1 7.36 µM, O=C(CSCc1ccccc1)N1CCN(c2ccccc2)CC1 6.56 µM, CC1CCN(C(=O)CSCc2ccc(Cl)cc2)CC1 11.7 µM, O=C(CCSc1ccccc1)N1CCN(c2ccccc2)CC1 6.56 µM, O=C(CCSc1ccccc1)N1CCN(c2ccccc2F)CC1 7.36 µM, Cc1ccc(SCCC(=O)N2CCC(C)CC2)cc1 7.36 µM, O=C(O)c1c2c(nc3ccccc13)/C(=C/c1ccc(OC(F)F)cc1)CCC2 14.7 µM, CN(C)c1ccc(/C=C2\CCCc3c2nc2ccccc2c3C(=O)O)cc1 4.65 µM, Cc1ccc2oc(-c3ccc(C)c(NC(=O)c4ccc(-c5ccccc5[N+](=O)[O-])o4)c3)nc2c1 8.26 µM, Cc1cc2nc(-c3ccc(NC(=O)C(C)C)cc3)oc2cc1C 0.369 µM, Cc1ccc2oc(-c3ccc(Cl)c(NC(=O)c4cc5ccccc5o4)c3)nc2c1 5.85 µM, Cc1ccc2oc(-c3ccc(NC(=O)c4cccc(F)c4)c(C)c3)nc2c1 7.36 µM, Cc1cc2nc(-c3ccc(NC(=O)c4cc5ccccc5o4)cc3)oc2cc1C 8.26 µM, C/C(=N\NC(=O)c1ccoc1C)c1cccc2ccccc12 7.36 µM, C/C(=N\NC(=O)c1ccoc1C)c1ccccc1 1.85 µM, Cc1ccc(NC(=O)c2ccoc2C)cc1C 4.14 µM, CCc1ccc(C(=O)N/N=C/c2cccc3ccccc23)nc1 8.26 µM, C/C(=N\NC(=O)c1ccco1)c1ccc(-c2ccccc2)cc1 2.93 µM, Cc1occc1C(=O)N/N=C/c1cnn(C)c1C 13.1 µM, C/C(CC(=O)NC(C)(C)C)=N\NC(=O)c1ccco1 6.56 µM, Cc1occc1C(=O)NNC(=S)Nc1ccccc1C(F)(F)F 8.26 µM, C/C(=N/NC(=O)c1ccoc1C)c1ccc(N2CCOCC2)cc1 0.927 µM, Cc1occc1C(=O)N/N=C/c1cccc2ccccc12 2.07 µM, Cc1occc1C(=O)NNC(=O)c1ccccc1C(=O)O 1.17 µM, O=[N+]([O-])c1ccccc1-c1cc(-c2ccccc2O)n[nH]1 2.07 µM, c1nc(NCCN2CCOCC2)c2c3c(sc2n1)CCCCC3 16.5 µM, Cc1ccc(O)c(NC(=O)c2cc(-c3ccccc3)on2)c1 2.61 µM, Cc1ccc(O)c(NC(=O)c2cc(-c3cccs3)on2)c1 4.65 µM, O=C(Nc1cc(Cl)ccc1O)c1cc(-c2ccco2)on1 16.5 µM, Cc1ccc(O)c(NC(=O)c2cc(-c3ccco3)on2)c1 13.1 µM, Cc1cc(NCc2ccccn2)ccc1Br 9.27 µM, COc1ccc(-c2nc(C#N)c(NCCCn3ccnc3)o2)cc1OC 16.5 µM, COc1ccc(-c2nc(C#N)c(NCCc3ccccc3)o2)cc1 9.27 µM, CC(C)(C)c1ccc(-c2nc(C#N)c(NCc3ccncc3)o2)cc1 4.14 µM, COc1ccc(-c2nc(C#N)c(NCc3ccc(C)cc3)o2)cc1OC 7.36 µM, COc1ccc(-c2nc(C#N)c(NCCc3ccccc3)o2)cc1OC 2.93 µM, CCC(=O)Nc1cccc(OCc2cc(=O)n3cc(C)ccc3n2)c1 6.56 µM, Cc1csc2ncc(C(=O)Nc3ccc4c(c3)OCCO4)c(=O)n12 0.208 µM, O=C(Nc1ccc2c(c1)OCCO2)c1cnc2n(c1=O)CCS2 1.47 µM, COc1cccc(-c2noc(-c3ccoc3C)n2)c1 6.56 µM, COc1ccc(-c2noc(-c3ccoc3C)n2)cc1 2.07 µM, Cc1ccc(/C=N/Nc2ncnc3nc[nH]c23)cc1 0.826 µM, Cc1ccc(NC(=O)Nc2ncnc3nc[nH]c23)cc1 2.93 µM, Cc1ccc(/C=N/Nc2nnc(Cl)c3ccccc23)cc1 0.414 µM, CCc1ccc(/C=N/Nc2ncnc3nc[nH]c23)cc1 0.656 µM, Cc1cccc(/C=N/NC(=O)c2ccc(Br)cc2)c1 18.5 µM, O=C(NNC(=S)Nc1ccccc1)c1cccs1 2.07 µM, COc1ccc(NC(=S)NNC(=O)c2cccs2)cc1 7.36 µM, CCN(CC)c1ccc(NC(=S)NC(=O)c2cccs2)cc1 2.33 µM, CCc1ccccc1Nc1ncnc2c1cnn2-c1ccc(Cl)cc1 6.56 µM, Cc1ccc(-n2ncc3c(Nc4cccc(C)c4C)ncnc32)cc1 2.07 µM, CCOc1ccccc1Nc1ncnc2c1cnn2-c1ccc(C)cc1 5.21 µM, COc1nc(-c2ccccc2)ccc1-c1noc(C)n1 7.36 µM, CCOc1ccccc1-c1nc(-c2ccc(C)nc2OC)no1 3.69 µM, COc1nc(C)ccc1-c1noc(-c2cccs2)n1 1.85 µM, COc1ccccc1-c1nc(-c2ccc(C)nc2OC)no1 3.29 µM
